Experimental data taken from PubChem BioAssay AID493185 (National Center for Advancing Translational Sciences (NCATS), 2011).
Calls of active or inactive are those of the source. A call without a number means that no potency is given here. Calls follow the shape of the dose curve; as a rule, active = well fitted activation curve with a large enough effect; inconclusive = small, poorly fitted or top-dose-only effect; inactive = no such curve, though single readings can be large or run the other way.

Test: Counterscreen for Identifying a Potential Treatment of Ataxia-Telangiectasia: Hit Validation
Settings: cell-free AlphaLISA/AlphaScreen artifact counterscreen, PBS only, no cells; series mostly up to 76.9 µM
Outline: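 Without cells, compounds at up to 76.7 uM final were combined with premixed anti-pKAP1/anti-KAP1 AlphaLISA bead reagents, protease inhibitors and lysis buffer; signal read after 6 hr at 25C to flag assay-platform artifacts.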
Potency is read from the fitted curve at half-maximal effect.

SMILES	Potency
CCC(=O)NC1=C(Cl)C(=O)C(NC(=O)CC)=C(Cl)C1=O	inactive
O=C(CNCc1cccs1)Nc1ccc(OC(F)(F)F)cc1	inactive
CNC(=O)c1ccc(-c2sc3nc(N4CCOCC4)c4c(c3c2N)CC(C)(C)OC4)o1	46.3 µM (active)
COC1=C(N)C(=O)c2nc(-c3nc(C(=O)O)c(C)c(-c4ccc(OC)c(OC)c4O)c3N)ccc2C1=O	inactive
CCOc1cccc(-c2nnc(SCC(=O)Nc3cc(C)ccc3OC)n2N)c1	inactive
COc1ccc(-c2nc3n(c2C)Cc2ccccc2-3)cc1	32.8 µM (active)
CC(C)C1CC(CCN)(c2ccccc2)CCO1 (stereo not drawn)	inactive
CCOC(=O)C1=C(O)C(=O)N(Cc2ccccc2)C1	inactive
CC(C)CN(CC(C)C)C(=O)c1cc2c(=O)n3ccccc3nc2s1	inactive
O=C(O)c1ccc(-c2nc3ccccc3s2)o1	inactive
COc1cc(/C=C2\SC(=S)N(C(C(=O)O)c3ccccc3)C2=O)ccc1O (stereo not drawn)	inactive
Cn1c(=O)[nH]c(=O)c2[nH]c(N(Cc3ccccc3)Cc3ccccc3)nc21	inactive
COc1ccc(-c2cc(C(F)(F)F)c(C#N)c(SCC(=O)O)n2)cc1OC	inactive
Cc1ccccc1OCC(=O)Nc1cccc(C(=O)O)c1	inactive
O=C(C[n+]1cccc2ccccc21)c1ccc(NC(=O)c2ccccc2)cc1	inactive
CC(C)Nc1nc(Oc2ccc(=O)n(-c3ccccc3)n2)nc(N(C)C)n1	inactive
COc1cccc(OCCc2c(C)n[nH]c2C)c1	inactive
CC(=O)/C(N=Nc1nc2c([nH]1)c(=O)n(C)c(=O)n2C)=C(\C)O	inactive
